DT40 TDP1 CPT: growth inhibition of DT40 Tdp1-/-;hTDP1 cells with camptothecin (screen for TDP1 inhibitors). chicken DT40 Tdp1-/-;hTDP1 cells + 20 nM CPT, ATP luminescence, 48 h. AID 686979. actives 12% (n = 420,000). Potency, µM (highest dose often 46.2 µM), for inactives: top-dose activity change, negative = growth inhibition, hits mostly inhibitors; also: nearly all actives have a fitted effect of over 55% in size
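Chicken DT40 Tdp1-/- cells complemented with human TDP1, 400 cells/well, exposed to compounds plus 20 nM camptothecin for at least 48 h at 37 C; viability read as ATP content by CellTiter-Glo luminescence.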
HT1080 IDH1KD tx: toxicity to HT-1080 IDH1 knockdown cells (counter line); HT-1080 IDH1 knockdown viability, ATP luminescence, 48 h; Potency, µM (doses to about 46.1 µM), for inactives: top-dose activity, negative = toxicity, actives largely listed as cytotoxic; actives 2% (n = 360,000); AID 686971;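 also: 0% = DMSO wells and -100% = cell-free medium wells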
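CellTiter-Glo luminescence after 48 h compound exposure at 37 degrees C of IDH1-knockdown HT-1080 cells in 5% FBS RPMI. %Activity scaled between DMSO wells and cell-free media wells, with curves fitted and assigned curve classes.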
KB-V1 MDR tox: KB-V1 MDR subline cytotoxicity | KB-V1 MDR cells viability, CellTiter-Glo, 72 h | Potency, µM (series often up to 46.1 µM), hits mostly cytotoxic | actives 3.4% (n = 400,000); also: nearly all actives have a fitted effect of over 60% in size
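Readout: CellTiter-Glo luminescence, 10 min after addition. Cells: KB-V1 MDR subline, 72 h at 37 degrees C with compound. Analysis: corrected, normalized data fitted to concentration-effect curves.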
DT40 TDP1 no CPT: qHTS for Inhibitors of human tyrosyl-DNA phosphodiesterase 1 (TDP1): qHTS in cells in absence of CPT; actives 15% (n = 420,000); Potency, µM (titrated, usually from 46.2 µM), for inactives: top-dose activity change, negative = growth inhibition, actives largely listed as inhibitors; DT40 Tdp1-/- hTDP1 cells, no CPT, ATP luminescence, 48 h; also: nearly all actives have a fitted effect of over 55% in size
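No-CPT arm: Tdp1-/-;hTDP1 DT40 cells (400/well) plus compounds, incubated ≥48 hr at 37 °C. Readout CellTiter-Glo luminescence.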
KB-3-1 tox: kills parental KB-3-1 adenocarcinoma cells. Potency, µM (top dose mostly 46.1 µM), usual class: cytotoxic. actives 1.4% (n = 400,000). KB-3-1 viability, CellTiter-Glo ATP luminescence, 72 h; also: nearly all actives have a fitted effect of over 60% in size
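Using CellTiter-Glo luminescence, growth of non-resistant KB-3-1 adenocarcinoma cells is assessed 72 h after pin-tool compound addition at 37 °C. Normalized responses across the concentration series yield fitted curves.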
HT1080NT lethal: kills 2HG-producing HT-1080-NT fibrosarcoma cells; actives 1.6% (n = 360,000); HT-1080-NT fibrosarcoma viability, CellTiter-Glo ATP luminescence, 48 h; Potency, µM (titrated, usually from 46.1 µM), for the others: at the highest dose activity, negative = less viability, most hits filed as cytotoxic;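 also: NT is the 2HG producing partner of a matched IDH1 knockdown line; 0% = DMSO-treated cells and -100% = media-only wells without cells; nearly all actives have a fitted effect of over 55% in size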
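750 cells/well, RPMI + 5% FBS; 2 h settle, compound pin-transfer, 48 h at 37 degrees C. CellTiter-Glo 10 min RT, luminescence. Normalized to DMSO and media-only wells.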
Numbers without * were called inactive; i = inactive; ? = inconclusive; . = not tested or not shown; [ ] = remark or other dose. An excerpt weighted towards active compounds, which were near 19% of everything screened. Calls follow the shape of the dose curve; as a rule, active = well fitted curve in the direction sought with a large enough effect; inconclusive = small, poorly fitted or top-dose-only effect, or another doubt; inactive = no such curve, though single readings can be large; an effect the other way counts as inactive or inconclusive. Unless noted, % is scaled to controls: 0 for no effect and ±100 for the full control effect; potency is read from the fitted curve at half-maximal effect.

SMILES | DT40 TDP1 CPT | HT1080 IDH1KD tx | KB-V1 MDR tox | DT40 TDP1 no CPT | KB-3-1 tox | HT1080NT lethal
CC(C)(C)n1nnnc1C(c1ccccc1OC(F)(F)F)N1CCN(C/C=C/c2ccccc2)CC1 (stereo unspecified) | 21µM* | ? | ? | 15µM* | ? | ?
Cc1cccc(N2CCN(C(=O)c3ccc(N4CCCC4=O)cc3)CC2C)c1 (stereo unspecified) | ? | -15% | i | ? | i | -4%
C=CCn1c(O)c(N=NC(=S)Nc2ccccc2F)c2cc(S(=O)(=O)N3CCOCC3)ccc21 | 0.73µM* | ? | ? | 0.73µM* | ? | ?
COc1cccc(C2C3=C(CC(C)(C)CC3=O)Nc3cc4c(cc32)OCO4)c1 (stereo unspecified) | -22% | -4% | ? | -11% | i | -4%
O=C(OC(C(=O)Nc1ccc(Cl)cc1C(F)(F)F)c1ccccc1)c1c(Cl)cccc1Cl (stereo unspecified) | ? | -16% | i | 13µM* | ? | -7%
O=C(NC1CCCC1)C(c1ccncc1)N(Cc1ccco1)C(=O)c1ccc(-c2ccccc2)[nH]1 (stereo unspecified) | 23µM* | 15µM* | 21µM* | 16µM* | ? | ?
COCCNc1ncncc1-c1c(C)noc1C | -10% | . | . | -4% | . | .
COc1ccc(NC(=O)N2CCCC3(CCN(C(=O)c4cc(C(F)(F)F)cc(C(F)(F)F)c4)CC3)C2)cc1 | -3% | . | . | -11% | . | .
Cc1cccc(N(C)c2nc3ccc(C)cc3n3cnnc23)c1 | ? | . | i | 16µM* | i | .
C=C(C)c1cccc(C(C)(C)NC(=O)Nc2ccc(C)cn2)c1 | 18µM* | 6% | i | 18µM* | i | -1%
O=C(NCc1ccccc1)C(c1ccc(F)cc1)N(Cc1ccco1)C(=O)c1ccccn1 (stereo unspecified) | ? | -3% | ? | ? | i | -3%
CCOC(=O)c1sc2nc(C)cc(C)c2c1N | 0% | -16% | i | -12% | i | 0%
CCOc1ccc(-n2c(-c3ccc(C)cc3)nc3c(cnn3-c3ccccc3)c2=O)cc1 | -26% | . | i | ? | i | .
CCn1nnc2cc(C(=O)Nc3cccc(Cl)c3C)ccc21 | ? | . | ? | 16µM* | i | .
Cc1cc(C)n(-c2nc3cc(Cl)ccc3nc2Nc2ccc(C)c(F)c2)n1 | -4% | . | i | 19% | i | .
COc1ccc(OCc2n(CC(=O)OC3CC(C)CCC3C(C)C)c3ccccc3[n+]2C)cc1 (stereo unspecified) | 3.3µM* | 5.8µM* | ? | 2.3µM* | 13µM* | 5.8µM*
CCOC(=O)c1c(-c2ccccc2)csc1NC(=O)c1cc(-c2ccc(Cl)cc2)on1 | -9% | . | i | -10% | i | .
CSc1ccccc1C(=O)N1CCc2ccc(NC(=O)c3ccccn3)cc2C1 | 13µM* | ? | ? | 12µM* | ? | ?
CCC(C)[C@H](NC(=O)N1CC(=O)Nc2ccccc21)C(=O)Nc1ccccc1C (stereo partly specified) | 16µM* | ? | i | ? | ? | ?
CC(Oc1ccc2ccc(=O)oc2c1)C(=O)NC1CCN(Cc2ccccc2)CC1 (stereo unspecified) | -3% | -3% | i | -4% | i | -1%
O=C(Cn1c(-c2ccccc2)noc1=O)Nc1ccc(S(=O)(=O)N2CCOCC2)cc1 | 4% | 10% | i | -6% | i | 5%
CCOC(=O)c1c(NC(=O)CSc2cn(CCNC(=O)c3ccc(OC)cc3)c3ccccc23)sc2c1CCCC2 | ? | . | i | ? | i | .
Cc1ccn2c(=O)cc(COc3ccc(NC(=O)c4ccccc4F)cc3)nc2c1 | 8% | . | i | 2% | i | .
COc1ccc(-c2cc(C(=O)Nc3ccc(NC(C)=O)cc3)[nH]n2)c(C)c1 | ? | 5% | i | -19% | i | ?
Cc1cccc(C)c1NC(=S)NC(=O)CCc1ccccc1 | 4% | 11µM* | ? | -25% | i | 10µM*
SMILES | DT40 TDP1 CPT | HT1080 IDH1KD tx | KB-V1 MDR tox | DT40 TDP1 no CPT | KB-3-1 tox | HT1080NT lethal
CCN(C(=O)CSc1nc2ccccc2n1CC(=O)Nc1ccc(F)cc1F)c1ccccc1 | 23µM* | . | i | 15µM* | i | .
O=C(CCl)NC(Cc1c[nH]c2ccc(OCc3ccccc3)cc12)C(=O)O (stereo unspecified) | 16% | 1% | i | -8% | i | 12%
CC(=O)Nc1cccc(NC(=O)/C=C/c2ccc(S(=O)(=O)N3CCOCC3)cc2)c1 | ? | -4% | i | -25% | i | -6%
Cc1cccc(NC(=S)N2CCN(c3ccccc3)CC2)c1 | 3% | 8% | i | -12% | i | 12%
COc1ccc(CC(=O)Nc2ccc(S(=O)(=O)N3CCC(C)CC3)cc2)c(OC)c1 | ? | -3% | i | 8.2µM* | i | -14%
CCCN(c1ccc(C(C)C)cc1)S(=O)(=O)c1ccc2c(c1)oc(=O)n2CC(=O)OCC | ? | . | i | ? | i | .
O=C(CCc1ccccc1Cl)Nc1cc(S(=O)(=O)N2CCOCC2)ccc1N1CCCC1 | 15µM* | -8% | i | 18µM* | i | -10%
CCc1cccc(NC(=O)c2cc(S(=O)(=O)N3CCCCCC3)cn2C)c1 | -3% | . | i | -15% | i | .
CCCC(=O)Nc1ccc(Sc2ccc([N+](=O)[O-])cc2)cc1 | 2.3µM* | ? | i | 2.3µM* | i | ?
Cn1c(=O)c2c(SCC(=O)NCc3ccc(F)cc3)nc(-c3ccccc3Cl)nc2n(C)c1=O | ? | . | i | ? | i | .
COc1ccc(C(CC(=O)N2CCCC2)c2c(OC)cc(OC)c3c(-c4ccccc4)cc(=O)oc23)cc1 (stereo unspecified) | ? | 1% | i | 16µM* | ? | 0%
CCOCCCNC(=O)c1ccc2c(c1)NC(=O)C(CS(=O)(=O)Cc1ccc(F)cc1Cl)N2 (stereo unspecified) | -1% | . | . | -6% | . | .

High-throughput results deposited in PubChem BioAssay by National Center for Advancing Translational Sciences (NCATS).
